Some test systems named below: NCI-H23 lung; NCI-H226 lung; NCI-H322M lung; HOP-62 NSCLC; NCI-H460 lung; HOP-92 NSCLC; NCI-H522 lung; A549/ATCC NSCLC; 786-0 renal; COLO 205 colon; DU-145 prostate; K-562 leukemia; MALME-3M melanoma; MDA-MB-231 breast; RXF 393 renal; SF-268 CNS; SF-295 CNS; SF-539 CNS; UACC-257 melanoma; M14 melanoma.
What all share (assay): NCI-60 one-dose screen, 48 h (100 = growth as untreated, 0 = no growth, -100 = all killed)
What all share (details): 10 µM unless noted

The structures appear in SMILES notation. The panel holds about 83,000 compounds, 20% with a hit somewhere; the sample as a whole holds those more often.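 Growth was measured after 48 h exposure to one concentration of compound in 96-well plates. Values under 10 count as active.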 A number with no mark means an inactive call. Active and inactive are the calls of the source.

Turning to `Nc1cc(-c2ccc(Cl)cc2)nn1-c1nnc(/C=C/c2ccco2)c(=O)[nH]1`, the growth in the experiment with NCI-H23 lung was 58.8%; in the experiment with NCI-H226 lung, 47.4%; in the experiment with NCI-H322M lung, 24.4%; with HOP-62 NSCLC, 71.3%; with NCI-H460 lung it was 20.4%; in the experiment on HOP-92 NSCLC it was 60.3%. Moreover, the growth in the experiment on NCI-H522 lung was 74.9%; with A549/ATCC NSCLC it was 37.3%; with 786-0 renal it was 46.9%; in the experiment with COLO 205 colon, 72.6%; in the experiment with DU-145 prostate it was 63.3%; in the experiment on K-562 leukemia, 41.7%. The growth in the experiment with MALME-3M melanoma was 72.5%; with MDA-MB-231 breast it was 74.2%; with RXF 393 renal it was 67.8%; with SF-268 CNS, 52.5%; with SF-295 CNS, 9.9% (active); in the experiment on SF-539 CNS, 55.4%. Also, the growth in the experiment with UACC-257 melanoma was 69.6%; with M14 melanoma, 57.4%.

For the compound `O=C(O)c1cn(C2CC2)c2cc(N3CCN(C(=O)N/N=C/c4cccc5ccccc45)CC3)c(F)cc2c1=O`, the growth in the experiment with NCI-H23 lung is 93.9%; in the experiment with NCI-H226 lung, 94.3%; in the experiment on NCI-H322M lung, 101%; with HOP-62 NSCLC, 95.2%; with NCI-H460 lung, 106%; in the experiment with HOP-92 NSCLC it was 97.2%. In addition, the growth in the experiment on NCI-H522 lung is 81%; in the experiment with A549/ATCC NSCLC it was 106%; with 786-0 renal it was 71.7%; in the experiment on COLO 205 colon, 114%; with DU-145 prostate it was 104%; with K-562 leukemia, 103%. In addition, the growth in the experiment on MALME-3M melanoma was 101%; in the experiment on MDA-MB-231 breast, 94.9%; with RXF 393 renal, 95.5%; in the experiment with SF-268 CNS, 86.3%; in the experiment with SF-295 CNS it was 104%; in the experiment with SF-539 CNS, 93.4%. In addition, the growth in the experiment on UACC-257 melanoma is 98.8%; in the experiment with M14 melanoma it was 93.1%.

Turning to `COc1cc(N2C(=O)[C@H](Cl)C2c2ccc(SC)cc2)cc(OC)c1OC` (stereo not given in full), the growth in the experiment on NCI-H23 lung was 16.7%; in the experiment on NCI-H226 lung it was 53.8%; in the experiment on NCI-H322M lung, 42.9%; with HOP-62 NSCLC it was 23.1%; with NCI-H460 lung it was 5.39% (active); with HOP-92 NSCLC it was -0.311% (active). In addition, the growth in the experiment with NCI-H522 lung is -7.37% (active); in the experiment on A549/ATCC NSCLC it was 11.1%; with 786-0 renal, -0.223% (active); with COLO 205 colon, -45.6% (active); in the experiment with DU-145 prostate it was 7.66% (active); with K-562 leukemia, 4.94% (active). For the same compound, the growth is 78.4% in the experiment with MALME-3M melanoma; 29.3% in the experiment with MDA-MB-231 breast; -16.1% (active) in the experiment on RXF 393 renal; 28.9% in the experiment on SF-268 CNS; -7.12% (active) with SF-295 CNS; 8.03% (active) in the experiment on SF-539 CNS. Further, the growth was 27.3% in the experiment with UACC-257 melanoma and -2.68% (active) with M14 melanoma.

In the case of `CC(=O)c1c(Nc2cccc(F)c2)[nH]c2c(Cl)cc(Cl)c(Cl)c2c1=O`, the growth with NCI-H23 lung is 3.83% (active); with NCI-H226 lung, -4.3% (active); in the experiment on NCI-H322M lung, 9.02% (active); with HOP-62 NSCLC, -10.1% (active); in the experiment with NCI-H460 lung, 3.6% (active); in the experiment with HOP-92 NSCLC it was -14.2% (active). For the same compound, the growth in the experiment on NCI-H522 lung was -8.41% (active); with A549/ATCC NSCLC, 4.98% (active); in the experiment with 786-0 renal it was 12.2%; in the experiment on COLO 205 colon, -63.4% (active); in the experiment with DU-145 prostate, 25.2%; in the experiment with K-562 leukemia, 7.81% (active). Besides, the growth was -18.6% (active) in the experiment with MALME-3M melanoma; -3.57% (active) in the experiment with MDA-MB-231 breast; 4.14% (active) in the experiment with RXF 393 renal; 19.2% in the experiment on SF-268 CNS; -28.4% (active) with SF-295 CNS; 4.02% (active) in the experiment on SF-539 CNS. Also, the growth in the experiment on UACC-257 melanoma is -14.2% (active); with M14 melanoma, 6.55% (active).

Regarding `O=C(Nc1cc(Cl)ccc1O)c1ccccc1Nc1ccnc(C(F)(F)F)c1`, the growth with NCI-H23 lung was -5.07% (active); with NCI-H226 lung, 50.9%; in the experiment on NCI-H322M lung, 30.9%; in the experiment with HOP-62 NSCLC it was 16.6%; with NCI-H460 lung, 2.15% (active); in the experiment on HOP-92 NSCLC, 49.1%. Besides, the growth is -6.22% (active) in the experiment on NCI-H522 lung; 19.7% in the experiment with A549/ATCC NSCLC; 57.9% in the experiment with 786-0 renal; 79.6% in the experiment with COLO 205 colon; 23.8% in the experiment on DU-145 prostate; 0.85% (active) in the experiment on K-562 leukemia. Further, the growth in the experiment on MALME-3M melanoma was -0.18% (active); in the experiment with MDA-MB-231 breast it was 29.8%; in the experiment on RXF 393 renal, 25.7%; in the experiment on SF-268 CNS it was 21.1%; with SF-295 CNS it was 46.3%; in the experiment on SF-539 CNS, 14.5%. Further, the growth with UACC-257 melanoma was 26.8%; in the experiment on M14 melanoma it was 36%.

In the case of `O=C(NNc1nc2cc(F)ccc2n2c(CN3CCOCC3)ccc12)c1ccccc1`, the growth in the experiment with NCI-H23 lung was 19.7%; in the experiment on NCI-H226 lung it was 17.4%; in the experiment with NCI-H322M lung it was 25.1%; in the experiment with HOP-62 NSCLC, 14.6%; in the experiment on NCI-H460 lung, 0.156% (active); in the experiment with HOP-92 NSCLC, 27.8%. Moreover, the growth in the experiment on NCI-H522 lung was 9.17% (active); in the experiment with A549/ATCC NSCLC it was 2.97% (active); in the experiment with 786-0 renal, 6.29% (active); in the experiment on COLO 205 colon, 1.54% (active); in the experiment with DU-145 prostate, 23.6%; in the experiment with K-562 leukemia it was 5.32% (active). For the same compound, the growth in the experiment on MALME-3M melanoma was 8.12% (active); with MDA-MB-231 breast, 17.3%; with RXF 393 renal, -0.227% (active); in the experiment with SF-268 CNS it was 14.8%; in the experiment on SF-295 CNS it was 0.468% (active); in the experiment with SF-539 CNS it was 4.33% (active). The growth in the experiment with UACC-257 melanoma was -6.53% (active); in the experiment on M14 melanoma, -15.6% (active).

Take `Cc1c2cnccc2c(C)c2c1c1cc(CO)ccc1n2C`: the growth is -46.1% (active) in the experiment with NCI-H23 lung; -68.5% (active) in the experiment with NCI-H226 lung; -40.2% (active) with NCI-H322M lung; -48.8% (active) in the experiment with HOP-62 NSCLC; -32.5% (active) in the experiment with NCI-H460 lung; -20% (active) with HOP-92 NSCLC. Also, the growth in the experiment with NCI-H522 lung was -72.6% (active); with A549/ATCC NSCLC it was -28.2% (active); with 786-0 renal, -13.1% (active); in the experiment with COLO 205 colon it was -51.2% (active); in the experiment with DU-145 prostate, -0.903% (active); with K-562 leukemia it was 1.71% (active). Further, the growth is -87.6% (active) with MALME-3M melanoma; -52.1% (active) in the experiment on MDA-MB-231 breast; -84.7% (active) in the experiment with RXF 393 renal; -28.8% (active) in the experiment on SF-268 CNS; -26.6% (active) with SF-295 CNS; -68% (active) in the experiment on SF-539 CNS. For the same compound, the growth is -52.7% (active) with UACC-257 melanoma and -90.9% (active) in the experiment with M14 melanoma.

The values above are taken from PubChem BioAssay (NCI).
